From PubChem BioAssay (Tox21)
Results filed as inconclusive are left out. A call without a number means that no potency is given here. Some compounds were tested as several samples or in several runs, with calls that do not always agree. Activity calls are given as the source filed them. Unless noted, calls come from the whole dose curve; as a rule, active = well fitted curve in the direction sought with a large enough effect in the repeat runs; inconclusive = weak or mixed curves; inactive = no such curve, though single readings can be large; an effect the other way counts as inactive or inconclusive.

How the values were obtained:
[1] = qHTS assay to identify small molecule antagonists of the progesterone receptor (PR) signaling pathway - cell viability counter screen (AID 1346798); note: series mostly up to about 92 µM; nearly all actives have a fitted effect of over 50% in size
Method in brief: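 CellTiter-Glo luminescence; PR-UAS-bla HEK293T, 3,000 cells/well; compound + R5020, 16 hr, 37C/5% CO2; 30 min RT before read.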

[2] = qHTS assay to identify small molecule agonists of the progesterone receptor (PR) signaling pathway - cell viability counter screen (AID 1346799; calls by dose curve; note: nearly all actives have a fitted effect of over 45% in size; note: potency is the fitted concentration of half-maximal effect)
Method in brief: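 In parallel with the beta-lactamase readout, cytotoxicity toward PR-UAS-bla HEK293T cells was measured by CellTiter-Glo luminescence following 16 hr compound incubation in 2% charcoal-stripped FBS medium.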

[3] = qHTS assay to identify small molecule antagonists of the TGF-beta/Smad signaling pathway - cell viability counter screen (AID 1346824); note: nearly all actives have a fitted effect of over 50% in size
Method in brief: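 Cytotoxicity counter-screen run in the same wells as the beta-lactamase Smad reporter read: CellTiter-Glo luminescence after 30 min at room temperature. HEK 293T SBE-bla cells had 5 hr compound exposure at 37 C with TGF-beta1 (0.25 ng/mL stock).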

[4] = qHTS assay to identify small molecule agonists of the TGF-beta/Smad signaling pathway - cell viability counter screen (AID 1346829); note: top concentration of the series differs between compounds; nearly all actives have a fitted effect of over 45% in size
Method in brief: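 HEK 293T SBE-bla line, 5 hr compound exposure at 37 C, multiplexed CellTiter-Glo viability read by luminescence.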

[5] = qHTS assay to identify small molecule agonists of the TGF-beta/Smad signaling pathway (AID 1346859; active = well fitted activation curve with a large enough effect in the signal ratio in the repeat runs, not every such curve was filed as active; the % refers to the signal ratio; note: series mostly up to about 77 µM)
Method in brief: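 After overnight seeding, SBE-bla HEK 293T cells are dosed with compounds in DMSO and kept 5 hr at 37 C, 5% CO2. LiveBLAzer-type FRET substrate is then applied for 2 hr at room temperature.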

[6] = target: Thyrotropin-releasing hormone receptor (Homo sapiens) (UniProt P34981); experiment: qHTS assay to identify small molecule antagonists of the thyrotropin-releasing hormone receptor (TRHR) signaling pathway (AID 1346877; active = well fitted inhibition curve with a large enough effect in the repeat runs, not every such curve was filed as active; note: series mostly up to about 51 µM)
Method in brief: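 In this cell-based calcium flux format, HEK293 cells expressing TRHR received test compound for 5 min before the agonist TRH (1 nM final). Dye loading lasted 2 h at 37 °C.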

[7] = Human pregnane X receptor (PXR) small molecule agonists, qHTS cell viability counter screen (AID 1346977); note: nearly all actives have a fitted effect of over 50% in size
Method in brief: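 Viability counter screen: CellTiter-Fluor signal in PXR-Luc HepG2 cells, 24hr compound exposure, 37C, 5% CO2.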

[8] = Caspase-3/7 induction in HepG2 cells by small molecules, qHTS assay (AID 1346978); note: nearly all actives have a fitted effect of over 15% in size
Method in brief: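 Caspase-3/7 induction was measured by Caspase-Glo 3/7 luminescence (30 min, room temperature) after a 17 hr compound exposure of wild-type HepG2 cells seeded at 2,000 per well and pre-incubated 5 hr.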

[9] = Caspase-3/7 induction in CHO-K1 cells by small molecules, qHTS cell viability counter screen (AID 1346979); note: nearly all actives have a fitted effect of over 35% in size
Method in brief: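 Viability readout by fluorescence (CellTiter-Fluor) on wild-type CHO-K1 cells exposed for 16hr at 37C and 5% CO2 to compounds delivered in DMSO; reagent incubated 1hr before reading.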

[10] = target: Thyrotropin-releasing hormone receptor (Homo sapiens) (UniProt P34981); experiment: qHTS assay to identify small molecule agonists of the thyrotropin-releasing hormone receptor (TRHR) signaling pathway (AID 1346891; calls by dose curve; note: series mostly up to about 58 µM)
Method in brief: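 Compounds were tested as agonists at 15 concentrations, in triplicate, on TRHR-Hek293 cells; calcium-sensitive dye fluorescence was recorded for 3 min following addition.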

Sequence of Thyrotropin-releasing hormone receptor (Homo sapiens) (P34981 whole entry, looked up): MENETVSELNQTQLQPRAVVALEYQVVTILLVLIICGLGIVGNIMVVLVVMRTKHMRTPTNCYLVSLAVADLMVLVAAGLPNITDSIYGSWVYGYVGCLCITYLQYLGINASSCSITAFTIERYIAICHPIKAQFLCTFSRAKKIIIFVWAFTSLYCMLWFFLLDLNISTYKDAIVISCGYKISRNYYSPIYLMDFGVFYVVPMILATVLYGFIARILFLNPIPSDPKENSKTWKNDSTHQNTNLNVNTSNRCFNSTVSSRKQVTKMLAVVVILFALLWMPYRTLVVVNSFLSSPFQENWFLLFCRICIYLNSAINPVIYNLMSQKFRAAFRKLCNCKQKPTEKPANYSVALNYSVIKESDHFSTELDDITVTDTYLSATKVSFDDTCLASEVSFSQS

Row | Structure (SMILES) | Potency [1] | Potency [2] | Potency [3] | Potency [4] | outcome [5] | Potency [6] | Potency [7] | Potency [8] | Potency [9] | outcome [10]
1 | CCCCCCCCCCCCc1ccccc1 | inactive | inactive | inactive | inactive | inactive | inactive | inactive | inactive | inactive | 
2 | C#CCN(C)Cc1ccccc1 | inactive | inactive | inactive | inactive | inactive | inactive | inactive | inactive | inactive | 
3 | CCCCC(CC)CO (stereo not drawn) | inactive | inactive | inactive | inactive | inactive |  | inactive | inactive | inactive | 
4 | Oc1cccc2ccccc12 | inactive | inactive | inactive | inactive | inactive | inactive | inactive | inactive | inactive | 
5 | O=c1[nH]nnc2ccccc12 | inactive | inactive | inactive | inactive | inactive |  | inactive | inactive | inactive | 
6 | FC(F)(F)c1ccc(Cl)c(Cl)c1 | inactive | inactive | inactive | inactive | inactive | inactive | inactive | inactive | inactive | inactive
7 | O=C(O)c1cc(C(=O)O)cc(S(=O)(=O)O)c1 | inactive | inactive | inactive | inactive | inactive |  | inactive | inactive | inactive | 
8 | CN(C)CCCN | inactive | inactive | inactive | inactive | inactive | inactive | inactive | inactive | inactive | inactive
9 | CCCCCCCCCC | inactive | inactive | inactive | inactive | inactive |  | inactive | inactive | inactive | 
10 | Cc1ccc(N(C)C)cc1 | inactive | inactive | inactive | inactive | inactive | inactive | inactive | inactive | inactive | 
11 | C=CCNC(N)=S | inactive | 21.2 µM (active) and inactive | inactive | inactive | inactive | inactive | inactive | inactive | inactive | 
12 | O=C1CCC(N2C(=O)c3ccccc3C2=O)C(=O)N1 (stereo not drawn) | inactive | inactive | inactive | inactive | inactive | inactive | inactive | inactive | inactive | inactive
13 | CC1CCC(C(C)C)C(O)C1 (stereo not drawn) | inactive | inactive | inactive | inactive | inactive | inactive | inactive | inactive | inactive | inactive
14 | Nc1ccccc1[N+](=O)[O-] | inactive | inactive | inactive | inactive | inactive | inactive | inactive | inactive | inactive | 
15 | C[C@H]1C[C@@H]2[C@H]([C@@H](O)C[C@@]3(C)[C@H]2CC[C@]3(O)C(=O)CO)[C@@]2(C)C=CC(=O)C=C12 | inactive | inactive | inactive | inactive | inactive |  | inactive | inactive | inactive | 
16 | CC(C)CC(=O)CC(C)C | inactive | inactive | inactive | inactive | inactive |  | inactive | inactive | inactive | 
17 | Fc1ccc(Br)cc1 | inactive | inactive | inactive | inactive | inactive | inactive | inactive | inactive | inactive | 
18 | COc1ccc(Nc2ccccc2)c(C)c1 | inactive | inactive | inactive | inactive | inactive | inactive | inactive | inactive | inactive | 
19 | C[Si](O[Si](C)(C)C)O[Si](C)(C)C | inactive | inactive | inactive | inactive | inactive | inactive | inactive | inactive | inactive | inactive
20 | CCCCCOC(C)=O | inactive | inactive | inactive | inactive | inactive | inactive | inactive | inactive | inactive | inactive
21 | CCCCCCOCCO | inactive | inactive | inactive | inactive | inactive |  | inactive | inactive | inactive | 
22 | CCCCOC(=O)COc1ccc(Cl)cc1Cl | inactive | inactive | inactive | inactive | inactive | inactive | inactive | inactive | inactive | 
23 | CCC(O)OC(O)CC (stereo not drawn) | inactive | inactive | inactive | inactive | inactive | inactive | inactive | inactive | inactive | 
24 | CCc1cccc(C)c1N | inactive | inactive | inactive | inactive | inactive | inactive | inactive | inactive | inactive | 
25 | CN(C)CCOCCN(C)C | inactive | inactive | inactive | inactive | inactive |  | inactive | inactive | inactive | 
26 | CC(=O)c1ccccc1 | inactive | inactive | inactive | inactive | inactive | inactive | inactive | inactive | inactive | inactive
